Values joined by “and” are separate entries in the source; they are usually repeats but may differ in a detail not shown here. Identical values can stand only once. Values without a mark were called inactive. Active and inactive are the calls of the source. How the calls were made is not given here.
Further: 0% is about no effect.

Chain of Nuclear receptor subfamily 1 group I member 2 (Rattus norvegicus) (Q9R1A7 whole entry, looked up): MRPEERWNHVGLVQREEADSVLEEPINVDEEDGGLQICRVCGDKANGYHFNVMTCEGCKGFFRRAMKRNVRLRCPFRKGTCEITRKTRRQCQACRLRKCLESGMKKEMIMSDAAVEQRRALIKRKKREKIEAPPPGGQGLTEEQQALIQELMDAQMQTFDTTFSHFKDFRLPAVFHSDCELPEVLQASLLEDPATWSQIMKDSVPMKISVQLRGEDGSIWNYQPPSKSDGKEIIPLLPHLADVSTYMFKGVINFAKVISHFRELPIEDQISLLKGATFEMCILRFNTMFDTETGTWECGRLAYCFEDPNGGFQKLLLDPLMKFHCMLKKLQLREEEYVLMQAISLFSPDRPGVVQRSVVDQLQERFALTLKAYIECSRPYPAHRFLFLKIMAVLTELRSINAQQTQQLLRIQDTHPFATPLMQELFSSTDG

The first experiment addresses Nuclear receptor subfamily 1 group I member 2 (Rattus norvegicus) (UniProt Q9R1A7). In words: qHTS assay for small molecule activators of the rat pregnane X receptor (rPXR) signaling pathway (AID 651751). As to conditions: rPXR reporter cells, luciferase (One-Glo), 24 h.
As to `Oc1c(I)cc(Cl)c2cccnc12`, the max response is -1.19%.
As to `COc1cccc2c1C(=O)c1c(O)c3c(c(O)c1C2=O)C[C@@](O)(C(C)=O)C[C@@H]3O[C@H]1C[C@H](N)[C@H](O)[C@H](C)O1`, the max response was -12.1%.
Same read-out and setting: the result for `CN(C)C(=S)SC(=S)N(C)C` reads -1.67%; that for `Oc1ccc(O)cc1`, -4.09%.
As to `C=CCc1ccc(O)c(OC)c1`, the max response was -0.084% and 3.11%.
Same read-out and setting: the result for `CC(O)C(=O)O` (centres undefined) reads 2.35%; that for `C=C(CC)C(=O)c1ccc(OCC(=O)O)c(Cl)c1Cl`, -15%.
Same read-out and setting: the figure for `CCCCCCc1ccc(O)cc1O` is -4.98% and -0.286%; for `Cc1cc(=O)n(-c2ccccc2)n1C` it is 0.521%.
With `CC(=O)Oc1ccc(C(c2ccc(OC(C)=O)cc2)c2ccccn2)cc1`, the max response was -3.28%.
On the same count and under the same terms, the figure for `COc1cccc2c1C(=O)c1c(O)c3c(c(O)c1C2=O)C[C@@](O)(C(=O)CO)C[C@@H]3O[C@H]1C[C@H](N)[C@H](O)[C@H](C)O1` is 0.888% and 0.44%; for `CC(O)(P(=O)(O)O)P(=O)(O)O` it is -3.46%.
For the compound `CC(C)(Oc1ccc(Cl)cc1)C(=O)O`, the max response is -4.53%.
For `O=C1OC(c2ccc(O)cc2)(c2ccc(O)cc2)c2ccccc21`, the max response is 7.44% and -0.397%.
On the same count and under the same terms, the result for `O=C(O)CCCCC(=O)O` reads -0.0429%; that for `CC/C(=C(/CC)c1ccc(O)cc1)c1ccc(O)cc1`, 1.62% and -5.34%; that for `CN(C)/N=N/c1nc[nH]c1C(N)=O`, -2.27%.
Regarding `Nc1ccc(C(=O)O)cc1`, the max response was -6.06%.

System in a further experiment: not listed separately
In words: qHTS assay for small molecule activators of the human pregnane X receptor (PXR) signaling pathway (AID 720659). The note with it: DPX-2 HepG2 CYP3A4-luciferase, 24 h; series mostly up to 92.3 µM; activation: at the top concentration.
For `Oc1c(Cl)cc(Cl)cc1Sc1cc(Cl)cc(Cl)c1O`, the call was inactive.
For `COc1cccc2c1C(=O)c1c(O)c3c(c(O)c1C2=O)C[C@@](O)(C(C)=O)C[C@@H]3O[C@H]1C[C@H](N)[C@H](O)[C@H](C)O1`, the “activation” value is -8.65%.
The same measure, in the same setting: the result for `Oc1ccc(O)cc1` reads -0.618%; that for `C[C@H]1C[C@H]2[C@@H]3CCC4=CC(=O)C=C[C@]4(C)[C@@]3(Cl)[C@@H](O)C[C@]2(C)[C@@]1(O)C(=O)CO`, 1.74%.
Regarding `C=CCc1ccc(O)c(OC)c1`, the compound was classed as inactive.
With `CC(O)C(=O)O` (centres undefined), the “activation” value was -1.64%.
`C=C(CC)C(=O)c1ccc(OCC(=O)O)c(Cl)c1Cl`: the “activation” value was -4.93%.
For the compound `CCCCCCc1ccc(O)cc1O`, the call was inactive.
Regarding `Cc1cc(=O)n(-c2ccccc2)n1C`, the “activation” value is 28.4%.
In the case of `COc1cccc2c1C(=O)c1c(O)c3c(c(O)c1C2=O)C[C@@](O)(C(=O)CO)C[C@@H]3O[C@H]1C[C@H](N)[C@H](O)[C@H](C)O1`, the call was inactive.
In the case of `CC(O)(P(=O)(O)O)P(=O)(O)O`, the “activation” value was -0.56%.
On the same count and under the same terms, the result for `CC(C)(Oc1ccc(Cl)cc1)C(=O)O` reads 3.41%.
On the same count and under the same terms, the figure for `O=C(O)CCCCC(=O)O` is -6.29%; for `CN(C)/N=N/c1nc[nH]c1C(N)=O` it is 0.649%.
Consider `NC(=NCCCCCCN=C(N)/N=C(\N)Nc1ccc(Cl)cc1)/N=C(\N)Nc1ccc(Cl)cc1`, for which the call was inactive.
In the case of `Nc1ccc(C(=O)O)cc1`, the “activation” value was -6.99%.

The values above are taken from PubChem BioAssay (NCATS).
